Screening data deposited in PubChem by National Center for Advancing Translational Sciences (NCATS).
NPC1 promoter act: qHTS Assay for NPC1 Promoter Activators; Huh7 NPC1 promoter luciferase reporter, 24 h; Potency, µM (doses to about 9.22 µM), for the others: at the highest dose activation, hits mostly activators; 320,000 tested, 2.4% active; note: % of control where 0% means no effect; nearly all actives have a fitted effect of over 60% in size
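Luminescence from an NPC1 promoter-driven luciferase reporter in stably transfected Huh7 cells was measured after 24 h compound treatment at 37 °C, followed by 10 min ambient incubation with luciferase detection reagent.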
ELG1 genotox: qHTS screen for small molecules that induce genotoxicity in human embryonic kidney (HEK293T) cells expressing luciferase-tagged ELG1; HEK293T ELG1-luciferase reporter, luminescence, 16 h; AID 504466, 2011; Potency, µM (doses to about 46 µM), inactives show at the top dose activity change, positive = activation, most hits filed as activators; 330,000 tested, 1.3% active; note: % of control where 0% means no effect; nearly all actives have a fitted effect of over 60% in size
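Cells (2,000/well) expressing the ELG1-luciferase fusion are dosed by pin tool and kept 16 hr at 37 °C, 5% CO2. Signal comes from ONE-Glo luciferase reagent after 30 min at room temperature.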
FLuc modulator: qHTS profiling assay for firefly luciferase inhibitor/activator using purifed enzyme and Km concentrations of substrates (counterscreen for miR-21 project) | Luciferin 4-monooxygenase (Photinus pyralis), P08659 | purified FLuc, Km substrates, luminescence inhibition | Potency, µM (series often up to 57.5 µM), for inactives: at the highest dose activity change, negative = inhibition, most hits filed as inhibitors | 360,000 tested, 6.9% active | AID 588342, 2011;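 note: plate controls were vehicle for no effect and reference inhibitor for full effect; nearly all actives have a fitted effect of over 55% in size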
Target sequence (P08659 whole entry, looked up): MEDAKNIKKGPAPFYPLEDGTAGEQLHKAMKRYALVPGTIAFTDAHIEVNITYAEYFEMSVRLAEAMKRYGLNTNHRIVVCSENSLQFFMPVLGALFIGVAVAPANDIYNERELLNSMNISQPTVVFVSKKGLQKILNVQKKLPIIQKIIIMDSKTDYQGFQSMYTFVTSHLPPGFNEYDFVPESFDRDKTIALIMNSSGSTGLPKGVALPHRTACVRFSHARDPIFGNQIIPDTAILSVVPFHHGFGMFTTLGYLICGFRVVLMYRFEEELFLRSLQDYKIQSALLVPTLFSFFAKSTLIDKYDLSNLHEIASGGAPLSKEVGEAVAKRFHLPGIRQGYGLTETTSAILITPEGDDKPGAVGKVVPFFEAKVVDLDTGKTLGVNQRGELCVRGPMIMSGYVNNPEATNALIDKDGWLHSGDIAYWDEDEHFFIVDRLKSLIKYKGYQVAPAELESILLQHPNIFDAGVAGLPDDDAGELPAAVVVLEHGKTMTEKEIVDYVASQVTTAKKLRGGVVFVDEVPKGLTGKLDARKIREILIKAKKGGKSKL
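Biochemical qHTS of compounds, final roughly 60 µM downward over six points, against 10 nM purified firefly luciferase using Km concentrations of substrates (10 uM D-luciferin, 10 uM ATP) in Tris acetate pH 7.5 buffer; luminescence output.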
SMN2 splice up: qHTS Assay for Enhancers of SMN2 Splice Variant Expression; HEK293 SMN2-luciferase splicing reporter, luminescence, 30-36 h; Potency, µM (doses to about 46.1 µM), without a hit: top-dose activity change, positive = activation, hits mostly activators; AID 1458, 2008; 210,000 tested, 2.8% active; note: % of control where 0% means no effect; nearly all actives have a fitted effect of over 55% in size
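HEK293 cells carry an SMN2 […]–luciferase reporter in which exon 7 inclusion puts luciferase in frame. Cells were plated 10-12 h before compound addition, then incubated 30-36 h at 37C. ONE-Glo luminescence was read; sodium butyrate at 4.5 mM final served as control.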
Rab9 prom act: qHTS Assay for Rab9 Promoter Activators. Huh7 Rab9 promoter-luciferase reporter, luminescence, 24 h. AID 485297, 2010. Potency, µM (highest dose often 9.22 µM), for inactives: at the highest dose activation, negative = inhibition, hits mostly activators. 320,000 tested, 2.8% active; note: % of control where 0% means no effect; nearly all actives have a fitted effect of over 60% in size
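Huh7 reporter line, Rab9 promoter upstream of luciferase. Compound exposure 24 h at 37 °C in reduced-serum medium with 10% FBS. Read-out: luminescence.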
* marks the source's active call; other numbers are inactive results; ? = inconclusive; . = not tested or not shown; [ ] = remark or other dose. Compounds with a hit are over-represented: about 7.4% of the library has one in this group of screens. Calls come from the whole dose curve; as a rule, active = well fitted curve in the direction sought with a large enough effect; inconclusive = small, poorly fitted or top-dose-only effect, or another doubt; inactive = no such curve, though single readings can be large; an effect the other way counts as inactive or inconclusive. Potency is the fitted concentration of half-maximal effect.

SMILES	NPC1 promoter act	ELG1 genotox	FLuc modulator	SMN2 splice up	Rab9 prom act
C/C(=N\NC(=O)c1ccc(C(=O)N/N=C(\C)c2ccco2)o1)c1ccco1	-3.3%	-4.3%	?	.	-0.7%
O=C(Cc1ccccc1)Nc1ccc2c(c1)CCC2	?	12.9%	?	.	?
CC(=O)Nc1ccc(NC(=O)CSc2n[nH]c(-c3cccs3)n2)cc1	-1.5%	-1.0%	-11.0%	.	0.9%
Cc1ccc(NC(=O)c2cccc(C(=O)OC(C)C)n2)c(Br)c1	-3.1%	-1.2%	?	13.4%	-2.5%
CCOC(=O)C(C)NC(=O)c1cc2c(=O)[nH]c3ccc(C)cc3c2s1 (configuration not stated)	.	.	2.5%	5.5%	.
O=c1[nH]c2ccccc2nc1Cc1ccc(Cl)cc1	-2.8%	3.5%	1.1%	.	-0.8%
O=C(N/N=C/c1ccccc1O)c1ccc2c(c1)OCO2	?	14.6µM*	2.69µM*	.	-17.0%
CN(C)S(=O)(=O)c1ccc(C(=O)Nc2ccc3c(c2)CCC3)cc1	?	7.1%	19µM*	.	?
Cc1[nH]n(-c2ccccc2)c(=O)c1C=NCc1ccco1	3.55µM*	16.4µM*	9.53µM*	11.2µM*	1.78µM*
Cc1ccc(C(C)NC(=O)CSc2ccc(S(=O)(=O)N3CCOCC3)cn2)cc1C (configuration not stated)	-2.0%	-0.5%	0.3%	.	3.4%
Cc1cc(SCC(=O)c2ccccc2)nc(C)n1	3.55µM*	?	12µM*	29.0%	2.51µM*
CC1=CN2C(=N)/C(=C/c3cn(CCCOc4ccccc4C)c4ccccc34)C(=O)N=C2S1	?	?	-7.8%	-48.4%	?
Cc1cc(OCC(=O)Nc2ccc(-c3nc4cc(Cl)ccc4o3)cc2)cc(C)c1Cl	.	.	-4.6%	0.9%	.
COc1ccccc1CCNC(=O)C(=O)c1cn(CC(=O)N2CCOCC2)c2ccccc12	15.3%	9.8%	23.9µM*	.	18.0%
CNc1ccccc1C(=O)OCC(=O)c1ccc(F)cc1	20.0%	12.1%	5.36µM*	-5.8%	22.8%
O=C(NNc1nc2c(F)cccc2s1)C1=COCCO1	0.5%	0.7%	0.6%	2.6%	3.1%
OCC1OC(n2cnc3ccccc32)CC1O (configuration not stated)	-4.4%	-5.4%	-2.0%	.	-4.8%
CC(=O)Nc1ccc(NC(=O)c2ccccc2F)cc1	15.7%	?	?	?	-5.5%[1.84 µM]
C/C=C/C(=O)OCC(=O)Nc1nc2ccc(C)cc2s1	24.1%	?	21.3µM*	17.3%	?
Cc1ccc(C2=NN(CC(=O)NCCN(CC(C)C)CC(C)C)C(=O)CC2)cc1	-0.9%	-5.3%	2.7%	.	0.3%
CCCN1CCC(=O)N([C@H](CSc2ccc(C)cc2)CC(C)C)CC1	3.98µM*	?	10.7µM*	.	?
COc1ccc(NC(=O)c2ccc3nccnc3c2)cc1	3.98µM*	?	26.9µM*	12.6µM*	2µM*
CNc1ncc(C(=O)c2ccc(Cl)cc2)s1	3.55µM*	?	10.7µM*	12.6µM*	2.82µM*
NC(=O)C1CCN(c2nc(-c3ccc(N4CCCCC4)nc3)cs2)CC1	.	.	4.78µM*	.	.
Nc1cccc2c1C(=O)N(CCOc1ccccc1F)C2=O	0.355µM*	0.411µM*	0.757µM*	.	0.355µM*
Clc1ccc(CONc2ncnc3nonc23)c(Cl)c1	?	2.6%	?	?	3.55µM*
CCCNC(=O)N1[C@H](c2cccs2)[C@@H](C)C(=O)[C@@H](C)[C@@H]1c1cccs1	.	.	-1.8%	.	.
Cc1ccc2oc(-c3cccc(NC(=S)NC(=O)c4cccs4)c3)nc2c1	23.8%	?	10.7µM*	0.8%[1.84 µM]	21.9%
COc1ccc(NC(=O)c2ccc3nc(C)sc3c2)cc1	1µM*	?	?	.	1µM*
